# The supplement of paper PMC8728848
# This is one part of a sample in which the strongest signals are shown more often than they occur.
# Experiments:
# Assay in all cases: glycan array binding signal (z-score within array); higher = stronger binding
# Settings in all cases: glycan notation: IUPAC condensed, linker removed; mutation: R186S
# [1] = target: Fuc(a1-2)Gal(b1-3)GalNAc(b1-4)[Neu5Ac(a2-3)]Gal(b1-4)Glc
# Method in brief: (§1)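 Glycan array binding is given as a within-array Z-score, which can be read as non-binding when negative. The arrays, 3228 of them, came from the Consortium for Functional Glycomics database and were retained only where the protein sequence was available. Z-scores were averaged across arrays of the same protein sequence at different concentrations or buffers and across linkers.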
# [2] = target: Fuc(a1-2)Gal(b1-4)[Fuc(a1-3)]GlcNAc(b1-2)Man(a1-3)[Fuc(a1-2)Gal(b1-4)[Fuc(a1-3)]GlcNAc(b1-2)Man(a1-6)]Man(b1-4)GlcNAc(b1-4)GlcNAc
# Method in brief: as §1
# [3] = target: Fuc(a1-2)Gal(b1-4)[Fuc(a1-3)]GlcNAc(b1-3)Gal(b1-4)[Fuc(a1-3)]GlcNAc(b1-3)Gal(b1-4)[Fuc(a1-3)]GlcNAc
# Method in brief: as §1
# [4] = target: Fuc(a1-2)[Gal(a1-3)]Gal(b1-3)GlcNAc(b1-2)Man(a1-3)[Fuc(a1-2)[Gal(a1-3)]Gal(b1-3)GlcNAc(b1-2)Man(a1-6)]Man(b1-4)GlcNAc(b1-4)GlcNAc
# Method in brief: as §1
# [5] = target: Fuc(a1-2)[Gal(a1-3)]Gal(b1-4)GlcNAc(b1-2)Man(a1-3)[Fuc(a1-2)[Gal(a1-3)]Gal(b1-4)GlcNAc(b1-2)Man(a1-6)]Man(b1-4)GlcNAc(b1-4)GlcNAc
# Method in brief: as §1
# [6] = target: Fuc(a1-2)[GalNAc(a1-3)]Gal(b1-3)GlcNAc(b1-2)Man(a1-3)[Fuc(a1-2)[GalNAc(a1-3)]Gal(b1-3)GlcNAc(b1-2)Man(a1-6)]Man(b1-4)GlcNAc(b1-4)GlcNAc
# Method in brief: as §1
# [7] = target: Fuc(a1-3)[Gal(b1-4)]GlcNAc(b1-2)Man(a1-3)[Fuc(a1-3)[Gal(b1-4)]GlcNAc(b1-2)Man(a1-6)]Man(b1-4)GlcNAc(b1-4)GlcNAc
# Method in brief: as §1
# [8] = target: Fuc(b1-3)GlcNAc
# Method in brief: as §1
# [9] = target: Gal(a1-3)Gal(b1-4)[Fuc(a1-3)]GlcNAc(b1-2)Man(a1-3)[Gal(a1-3)Gal(b1-4)[Fuc(a1-3)]GlcNAc(b1-2)Man(a1-6)]Man(b1-4)GlcNAc(b1-4)GlcNAc
# Method in brief: as §1
# [10] = target: Gal(b1-3)GlcNAc(b1-3)GalNAc
# Method in brief: as §1
# [11] = target: Gal(b1-3)[Fuc(a1-4)]GlcNAc(b1-2)Man(a1-3)[Gal(b1-3)[Fuc(a1-4)]GlcNAc(b1-2)Man(a1-6)]Man(b1-4)GlcNAc(b1-4)GlcNAc
# Method in brief: as §1
# [12] = target: Gal(b1-3)[Neu5Ac(a2-6)]GalNAc
# Method in brief: as §1
# [13] = target: Gal(b1-4)GlcNAc(b1-2)Man(a1-3)[Gal(b1-4)GlcNAc(b1-2)Man(a1-6)]Man(b1-4)GlcNAc(b1-4)[Fuc(a1-6)]GlcNAc
# Method in brief: as §1
# [14] = target: Gal(b1-4)GlcNAc(b1-2)Man(a1-6)[Man(a1-3)]Man(b1-4)GlcNAc(b1-4)GlcNAc
# Method in brief: as §1
# [15] = target: Gal(b1-4)GlcNAc(b1-2)[Gal(b1-4)GlcNAc(b1-4)]Man(a1-3)[Gal(b1-4)GlcNAc(b1-2)Man(a1-6)]Man(b1-4)GlcNAc(b1-4)GlcNAc
# Method in brief: as §1
# [16] = target: Gal(b1-4)GlcNAc(b1-3)Gal(b1-3)GlcNAc
# Method in brief: as §1
# [17] = target: GalNAc(b1-4)GlcNAc(b1-2)Man(a1-3)[GalNAc(b1-4)GlcNAc(b1-2)Man(a1-6)]Man(b1-4)GlcNAc(b1-4)GlcNAc
# Method in brief: as §1
# [18] = target: Glc(a1-6)Glc(a1-6)Glc
# Method in brief: as §1
# [19] = target: GlcA(b1-6)Gal
# Method in brief: as §1
# [20] = target: GlcNAc(a1-4)Gal(b1-4)GlcNAc(b1-3)Gal(b1-4)Glc
# Method in brief: as §1
# [21] = target: GlcNAc(b1-2)Man(a1-3)[GlcNAc(b1-2)Man(a1-6)]Man(b1-4)GlcNAc(b1-4)[Fuc(a1-6)]GlcNAc
# Method in brief: as §1
# [22] = target: GlcNAc(b1-3)Gal
# Method in brief: as §1
# [23] = target: GlcNAc(b1-3)Gal(b1-4)Glc
# Method in brief: as §1
# [24] = target: GlcNAc(b1-6)Gal(b1-4)GlcNAc
# Method in brief: as §1
# [25] = target: GlcNAc(b1-6)GalNAc
# Method in brief: as §1
# [26] = target: Kdn(a2-3)Gal(b1-4)Glc
# Method in brief: as §1
# [27] = target: Kdn(a2-6)Gal(b1-4)GlcNAc
# Method in brief: as §1
# [28] = target: Man(a1-2)Man(a1-2)Man(a1-3)Man
# Method in brief: as §1
# [29] = target: Man(a1-2)Man(a1-3)Man
# Method in brief: as §1
# [30] = target: Neu5Ac(a2-3)Gal(b1-3)GalNAc(b1-3)Gal(a1-4)Gal(b1-4)Glc
# Method in brief: as §1
binder,measurement,setting,value
"Gal 3 (Homo sapiens), P17931 (protein) MADNFSLHDALSGSGNPNPQGWPGAWGNQPAGAGGYPGASYPGAYPGQAPPGAYPGQAPPGAYHGAPGAYPGAPAPGVYPGPPSGPGAYPSSGQPSAPGAYPATGPYGAPAGPLIVPYNLPLPGGVVPRMLITILGTVKPNANILDFQRGNDVAFHFNPRFNENNRRVIVCNTKLDNNWGREESQSVFPFESGKPFKIQVLVEPDHFKVAVNDAHLLQYNHRVKKLNEISKLGISGDIDLTSASYTMI",glycan array binding signal (z-score),[1],-0.057
same,glycan array binding signal (z-score),[2],0.064
same,glycan array binding signal (z-score),[3],-0.032
same,glycan array binding signal (z-score),[4],19.8
same,glycan array binding signal (z-score),[5],0.619
same,glycan array binding signal (z-score),[6],0.242
same,glycan array binding signal (z-score),[7],0.045
same,glycan array binding signal (z-score),[8],-0.041
same,glycan array binding signal (z-score),[9],-0.061
same,glycan array binding signal (z-score),[10],-0.079
same,glycan array binding signal (z-score),[11],0.028
same,glycan array binding signal (z-score),[12],-0.068
same,glycan array binding signal (z-score),[13],-0.086
same,glycan array binding signal (z-score),[14],-0.047
same,glycan array binding signal (z-score),[15],-0.042
same,glycan array binding signal (z-score),[16],-0.007
same,glycan array binding signal (z-score),[17],-0.023
same,glycan array binding signal (z-score),[18],-0.051
same,glycan array binding signal (z-score),[19],-0.057
same,glycan array binding signal (z-score),[20],-0.057
same,glycan array binding signal (z-score),[21],-0.012
same,glycan array binding signal (z-score),[22],-0.059
same,glycan array binding signal (z-score),[23],-0.053
same,glycan array binding signal (z-score),[24],-0.076
same,glycan array binding signal (z-score),[25],-0.058
same,glycan array binding signal (z-score),[26],-0.004
same,glycan array binding signal (z-score),[27],-0.071
same,glycan array binding signal (z-score),[28],-0.067
same,glycan array binding signal (z-score),[29],-0.024
same,glycan array binding signal (z-score),[30],0.003
